{"source": "the supplement of paper PMC9492666", "key": {"HCC1937": {"tested_on": "HCC1937", "test": "relative cell viability, compound + RSL3, vs DMSO (fraction of DMSO control); higher = less growth inhibition", "conditions": "72 h"}, "MDA-MB-231": {"tested_on": "MDA-MB-231", "test": "relative cell viability, compound + RSL3, vs DMSO (fraction of DMSO control); higher = less growth inhibition", "conditions": "72 h"}}}
{"smiles": "CCC(C)(Oc1ccc(C2(c3ccc(OC(C)(CC)C(=O)O)cc3)CCCCC2)cc1)C(=O)O", "note": "(stereo not drawn) [Clinofibrate] + COC(=O)c1ccc([C@H]2c3[nH]c4ccccc4c3C[C@H](C(=O)OC)N2C(=O)CCl)cc1 [RSL3]", "values": [{"measurement": "relative cell viability", "setting": "HCC1937", "value": 0.561}, {"measurement": "relative cell viability", "setting": "MDA-MB-231", "value": 0.452}]}
{"smiles": "C[C@H](CCOc1cccc(CC(=O)O)c1)N(Cc1cccc(C(F)(F)F)c1Cl)CC(c1ccccc1)c1ccccc1", "note": "[RGX-104 free Acid] + COC(=O)c1ccc([C@H]2c3[nH]c4ccccc4c3C[C@H](C(=O)OC)N2C(=O)CCl)cc1 [RSL3]", "values": [{"measurement": "relative cell viability", "setting": "HCC1937", "value": 0.333}, {"measurement": "relative cell viability", "setting": "MDA-MB-231", "value": 0.561}]}
{"smiles": "NC(N)=N/N=C/c1cccc(Cl)c1Cl", "note": "[Raphin1 acetate] + COC(=O)c1ccc([C@H]2c3[nH]c4ccccc4c3C[C@H](C(=O)OC)N2C(=O)CCl)cc1 [RSL3]", "values": [{"measurement": "relative cell viability", "setting": "HCC1937", "value": 0.38}, {"measurement": "relative cell viability", "setting": "MDA-MB-231", "value": 0.603}]}
{"smiles": "CCC1C(O)C2C3CCC(C(C)CCO)C3(C)CCC2C2(C)CCC(O)CC12", "note": "(stereo not drawn) + COC(=O)c1ccc([C@H]2c3[nH]c4ccccc4c3C[C@H](C(=O)OC)N2C(=O)CCl)cc1 [RSL3]", "values": [{"measurement": "relative cell viability", "setting": "HCC1937", "value": 0.399}, {"measurement": "relative cell viability", "setting": "MDA-MB-231", "value": 0.364}]}
{"smiles": "N[C@@H](Cc1c[nH]cn1)C(=O)O", "note": "[histidine] + COC(=O)c1ccc([C@H]2c3[nH]c4ccccc4c3C[C@H](C(=O)OC)N2C(=O)CCl)cc1 [RSL3]", "values": [{"measurement": "relative cell viability", "setting": "HCC1937", "value": 0.622}, {"measurement": "relative cell viability", "setting": "MDA-MB-231", "value": 0.673}]}
{"smiles": "Cc1cnc(C(=O)NCCc2ccc(S(=O)(=O)NC(=O)NC3CCCCC3)cc2)cn1", "note": "[Glipizide] + COC(=O)c1ccc([C@H]2c3[nH]c4ccccc4c3C[C@H](C(=O)OC)N2C(=O)CCl)cc1 [RSL3]", "values": [{"measurement": "relative cell viability", "setting": "HCC1937", "value": 0.597}, {"measurement": "relative cell viability", "setting": "MDA-MB-231", "value": 0.484}]}
{"smiles": "COc1cccc(CNc2ccc(S(=O)(=O)Nc3nc4ccccc4s3)cc2)c1O", "note": "+ COC(=O)c1ccc([C@H]2c3[nH]c4ccccc4c3C[C@H](C(=O)OC)N2C(=O)CCl)cc1 [RSL3]", "values": [{"measurement": "relative cell viability", "setting": "HCC1937", "value": 0.583}, {"measurement": "relative cell viability", "setting": "MDA-MB-231", "value": 0.657}]}
{"smiles": "O=C(Nc1ccc(C(O)(C(F)(F)F)C(F)(F)F)cc1)c1ccccc1Cl", "note": "+ COC(=O)c1ccc([C@H]2c3[nH]c4ccccc4c3C[C@H](C(=O)OC)N2C(=O)CCl)cc1 [RSL3]", "values": [{"measurement": "relative cell viability", "setting": "HCC1937", "value": 0.489}, {"measurement": "relative cell viability", "setting": "MDA-MB-231", "value": 0.616}]}
{"smiles": "CC(C)Cc1ccc([C@H](C)C(=O)O)cc1", "note": "[Dexibuprofen] + COC(=O)c1ccc([C@H]2c3[nH]c4ccccc4c3C[C@H](C(=O)OC)N2C(=O)CCl)cc1 [RSL3]", "values": [{"measurement": "relative cell viability", "setting": "HCC1937", "value": 1.03}, {"measurement": "relative cell viability", "setting": "MDA-MB-231", "value": 0.606}]}
{"smiles": "CC(C)(CCCCCC(O)CCCCCC(C)(C)C(=O)O)C(=O)O", "note": "+ COC(=O)c1ccc([C@H]2c3[nH]c4ccccc4c3C[C@H](C(=O)OC)N2C(=O)CCl)cc1 [RSL3]", "values": [{"measurement": "relative cell viability", "setting": "HCC1937", "value": 0.288}, {"measurement": "relative cell viability", "setting": "MDA-MB-231", "value": 0.337}]}
{"smiles": "COc1ccc2c(=O)c(-c3ccccc3)coc2c1", "note": "[7-Methoxyisoflavone] + COC(=O)c1ccc([C@H]2c3[nH]c4ccccc4c3C[C@H](C(=O)OC)N2C(=O)CCl)cc1 [RSL3]", "values": [{"measurement": "relative cell viability", "setting": "HCC1937", "value": 0.396}, {"measurement": "relative cell viability", "setting": "MDA-MB-231", "value": 0.419}]}
{"smiles": "COc1ccc([C@@H]2OC[C@H]3[C@@H]2CO[C@@H]3c2ccc(O[C@@H]3O[C@H](CO)[C@@H](O)[C@H](O)[C@H]3O)c(OC)c2)cc1OC", "note": "[Forsythin] + COC(=O)c1ccc([C@H]2c3[nH]c4ccccc4c3C[C@H](C(=O)OC)N2C(=O)CCl)cc1 [RSL3]", "values": [{"measurement": "relative cell viability", "setting": "HCC1937", "value": 0.731}, {"measurement": "relative cell viability", "setting": "MDA-MB-231", "value": 0.664}]}
{"smiles": "Cc1nc(Nc2cnn(C3CCNCC3)c2)nc2c1N(C)C(=O)c1cc3ccccc3cc1N2C", "note": "+ COC(=O)c1ccc([C@H]2c3[nH]c4ccccc4c3C[C@H](C(=O)OC)N2C(=O)CCl)cc1 [RSL3]", "values": [{"measurement": "relative cell viability", "setting": "HCC1937", "value": 0.31}, {"measurement": "relative cell viability", "setting": "MDA-MB-231", "value": 0.287}]}
{"smiles": "O=C(O)CCn1c2c(c3ccccc31)C[C@H](NS(=O)(=O)c1ccc(F)cc1)CC2", "note": "[Ramatroban] + COC(=O)c1ccc([C@H]2c3[nH]c4ccccc4c3C[C@H](C(=O)OC)N2C(=O)CCl)cc1 [RSL3]", "values": [{"measurement": "relative cell viability", "setting": "HCC1937", "value": 0.41}, {"measurement": "relative cell viability", "setting": "MDA-MB-231", "value": 0.554}]}
